From PubChem BioAssay AID504384 (National Center for Advancing Translational Sciences (NCATS), 2011)
Activity calls are given as the source filed them.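 How the source made its calls: active means compound that blocked FSH-driven cAMP in FSH receptor cells, giving a fitted IC50; inactive means the rest.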

target: Follicle-stimulating hormone receptor (Homo sapiens) (UniProt P23945); assay: Counterscreen for antagonists of the thyroid stimulating hormone receptor: ELISA activity in a Follicle Stimulating Hormone receptor cell line; details: HEK293-FSHR, FSH-induced cAMP ELISA chemiluminescence
Sequence (P23945 whole entry, looked up): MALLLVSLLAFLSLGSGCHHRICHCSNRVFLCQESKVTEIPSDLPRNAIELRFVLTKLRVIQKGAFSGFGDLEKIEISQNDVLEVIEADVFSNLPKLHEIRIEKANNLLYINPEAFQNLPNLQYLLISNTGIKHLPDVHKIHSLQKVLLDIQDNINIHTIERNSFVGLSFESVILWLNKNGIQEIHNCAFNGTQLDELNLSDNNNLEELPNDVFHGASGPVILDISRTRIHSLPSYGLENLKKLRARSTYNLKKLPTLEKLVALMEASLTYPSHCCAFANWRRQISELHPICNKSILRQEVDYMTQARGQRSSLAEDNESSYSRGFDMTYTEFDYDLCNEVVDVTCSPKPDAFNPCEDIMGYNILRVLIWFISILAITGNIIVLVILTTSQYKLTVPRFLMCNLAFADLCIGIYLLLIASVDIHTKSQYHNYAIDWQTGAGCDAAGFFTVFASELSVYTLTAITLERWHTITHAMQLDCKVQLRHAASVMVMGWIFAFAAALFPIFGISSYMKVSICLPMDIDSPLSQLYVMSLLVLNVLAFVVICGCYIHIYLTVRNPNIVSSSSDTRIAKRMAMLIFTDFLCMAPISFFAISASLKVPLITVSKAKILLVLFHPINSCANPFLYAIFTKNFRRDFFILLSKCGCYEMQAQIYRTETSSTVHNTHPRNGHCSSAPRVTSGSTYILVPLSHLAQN
From the text: TSH is an alpha/beta heterodimeric glycoprotein hormone secreted from the anterior pituitary gland which belongs to the glycoprotein hormone family. The actions of TSH are mediated by a seven-transmembrane receptor, which upon TSH binding couples preferentially to the G-alpha (s) protein (Gs), resulting in activation of adenylate cyclase and increase in cyclic adenosine 3', 5' monophosphate (cAMP). The TSH receptor (THSR) is mainly expressed in thyroid follicular cells and regulates their growth and function. This cell based assay was conducted on a TSHR transfected HEK 293 cell line, measuring cAMP stimulation using antibody-based Homogeneous Time Resolved Fluorescence (HTRF). Our goal is to identify small molecules that will inhibit (antagonize) the thyroid-stimulating hormone receptor (TSHR), a member of the 7 transmembrane-spanning receptor (7TMR) family of cell surface receptors. TSHR-mediated hyperthyroidism is important in thyroid pathology. The development of small molecule antagonists of TSHR may lead to therapeutic approaches for TSHR-mediated hyperthyroidism caused by constitutively activating mutations or stimulating auto-antibodies associated with Graves' disease. Graves' disease is the leading cause of hyperthyroidism and is caused by autoantibodies that stimulate TSHR (TsAbs) causing thyroid growth and unregulated overproduction of thyroid hormones and existing treatments have liabilities (agranulocytosis). In addition, TSHRs are known to be expressed in multiple extrathyroidal tissues including bone, brain, kidney, testis, fat and cells of the immune system but the role of the TSHR in these tissues is not clear. Therefore, TSHR antagonists/inverse agonists could be used as probes of extrathyroidal TSHR function. Finally, TSHR inverse agonists, which are a subclass of antagonists that inhibit agonist-independent (or basal or constitutive) TSHR signaling, could be used to inhibit TSH-independent signaling in patients with recurrent or metastatic thyroid cancer who are receiving thyroid hormone to suppress TSH. In order to confirm specificity of the compounds to the TSHR, a confirmatory assay was conducted on a similar family member, the Follicle Stimulating Hormone (FSH) receptor, transfected into a HEK 293 cell line, using an orthogonal detection technology to measure cAMP stimulation: an ELISA based cAMP competition assay using cAMP-Screen Direct System (Applied Biosystems, Foster City, CA).
Transiently transfected HEK-EM 293 cells or cells stably expressing FSHR were seeded into 96-well plates at a density of 7 x10^4 cells per well in DMEM containing 10% FBS. Cells were cultured for 24 h before incubation for 20 min in HBSS/10 mM HEPES (pH 7.4). To determine the effect of the compound on FSH induced FSHR activity, cells were incubated for 20 min with the compound in HBSS/HEPES without IBMX and subsequently for 40 min with bovine FSH (Sigma) and the compound in HBSS/HEPES supplemented with 1 mM IBMX at 37 C. The levels of cAMP in cells incubated in HBSS/HEPES without IBMX were subtracted in all experiments. After aspiration of the incubation medium, cells were lysed using lysis buffer of the cAMP-Screen Direct system (Applied Biosystems, Foster City, CA). The cAMP content of the cell lysate was determined using the method described in the manufacturer's protocol. The chemiluminescence signal was measured in a VICTOR3 V 1420 multilabel counter (PerkinElmer, Norwalk, CT). The potencies (EC50 and IC50) of the ligands were obtained from dose-response curves by data analysis with GraphPad Prism 4 for Windows.

Compound	outcome	IC50
CCc1cccc(CC)c1OCc1cc(C2Nc3ccccc3C(=O)N2Cc2ccco2)ccc1OC (stereo unspecified)	inactive	–
COc1ccc(C2Nc3ccccc3C(=O)N2Cc2ccco2)cc1COc1c(C)cc(NC(C)=O)cc1C (stereo unspecified)	inactive	–
COc1ccc(C2Nc3ccccc3C(=O)N2Cc2ccco2)cc1CSc1c(C)cccc1C (stereo unspecified)	–	14.6 µM (active)
COc1ccc(C2Nc3ccccc3C(=O)N2Cc2cccnc2)cc1COc1c(C)cccc1C (stereo unspecified)	–	32.7 µM (active)
COc1ccc(C2Nc3ccccc3C(=O)N2Cc2ccco2)cc1COc1c(C)cccc1C (stereo unspecified)	–	4.55 µM (active)
Cc1cccc(C)c1OCc1cccc(C2Nc3ccccc3C(=O)N2Cc2ccco2)c1 (stereo unspecified)	–	8.2 µM (active)
